GALR2 ag: agonists of human galanin receptor 2 (GALR2) | activation, % (concentration not given with the values) | AID 803 | O43603 | 140,000 compounds, 0.48% hits | GALR2-expressing cells, agonist activation read-out; in the data active means activation above about 5%, passing the limit was not always enough;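 further: 0% = vehicle buffer wells and 100% = reference agonist at full effect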
S1P2 agonist: agonists of human S1P2 receptor; 97,000 compounds, 0.46% hits; AID 729; S1P2-expressing cell line, agonist reporter read-out; O95136; activation, % at 4.5 µM; in the data active means activation above about 16%;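 further: 0% = vehicle low control and 100% = maximal reference agonist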
Target sequence (O95136 whole entry, looked up): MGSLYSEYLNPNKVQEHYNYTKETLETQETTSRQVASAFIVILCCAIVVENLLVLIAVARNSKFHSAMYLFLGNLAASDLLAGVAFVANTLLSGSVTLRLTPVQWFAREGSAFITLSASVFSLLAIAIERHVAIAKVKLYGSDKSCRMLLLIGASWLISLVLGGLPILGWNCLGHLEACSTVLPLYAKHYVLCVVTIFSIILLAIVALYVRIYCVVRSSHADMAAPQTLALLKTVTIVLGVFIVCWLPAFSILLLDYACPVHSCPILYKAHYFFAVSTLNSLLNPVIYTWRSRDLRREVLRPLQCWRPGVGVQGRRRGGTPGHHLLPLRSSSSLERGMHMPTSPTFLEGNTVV
GALR2 blocker: GALR2 (human) receptor antagonism | O43603 | GALR2-expressing cells, antagonist mode | inhibition, % at 4 µM | 140,000 compounds, 0.39% hits | AID 828; in the data active means inhibition above about 27%;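 further: cells stimulated with galanin 1-16 at roughly its EC80; 0% = agonist challenge control and 100% = basal control without agonist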
S1P2 blocker: blocks the human S1P2 receptor | O95136 | cell-based S1P2 antagonist assay, inhibition at 5 uM | inhibition, % at 5 µM | 97,000 compounds, 0.21% hits; in the data active means inhibition above about 45%;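 further: CRE beta-lactamase reporter cells expressing human S1P2 stimulated with S1P; 0% = agonist at EC80 alone and 100% = agonist plus reference antagonist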
* hit, by the source's call; / = not tested or not shown. Shown are actives, neighbours in structure and some others; about 1.2% of the full set was active somewhere.

SMILES | GALR2 ag | S1P2 agonist | GALR2 blocker | S1P2 blocker
Cc1cccc2cc(COC(=O)COc3ccccc3)c(=O)[nH]c12 | -1 | -2 | -10 | 19
CCOC(=O)CC(=O)CSc1nc2c(c(C)c1C#N)CCC2 | -1 | -6 | 12 | 23
Cc1ccc(C)c(NC(=S)NC(NC(=O)Cc2cccc3ccccc23)C(Cl)(Cl)Cl)c1 (configuration not stated) | 1 | 26* | 0 | 18
c1csc(Cc2nc(-c3ccc(-n4cccc4)cc3)no2)c1 | -2 | -4 | -6 | -1
CCC(Sc1nc2cc(OC)c(OC)cc2c(=O)n1Cc1ccco1)C(=O)NCCOC (configuration not stated) | 1 | 18* | 3 | -48
O=S1(=O)C=C(Sc2nc3cc(Cl)ccc3o2)c2ccccc21 | -1 | -11 | 10 | 94*
Cc1ccc(Cn2ncc(Cl)c(Cl)c2=O)cc1 | 0 | / | 22 | /
CCOC(=O)C1C(=O)CC(C)(O)C(C(=O)OCC)C1c1ccc(OC)cc1 (configuration not stated) | 1 | 0 | -14 | -22
Nc1nc(SCc2ccc([N+](=O)[O-])cc2)nc2nc3c(cc12)CCCC3 | 5.1* | / | -4 | /
Cc1noc(C)c1COC(=O)[C@H](C)NS(=O)(=O)c1ccc(Cl)c(Cl)c1 | 14* | -3 | -8 | -14
Cc1cc(N2CCN(c3nc4ccccc4s3)CC2)n2ncnc2n1 | -1 | 2 | 19 | 51*
CCN(CC)S(=O)(=O)c1ccc(N/N=C/c2ccc(OC)c(OC)c2OC)nc1 | -1 | / | 1 | /
COc1ccc(Cn2c(-c3ccc(C)cc3)nc3c(c(=O)c4ccccc4n3C)c2=O)cc1 | 5.1* | / | -8 | /
CCCc1nc(SCC(=O)N2CCC(Cc3ccccc3)CC2)c2c(=O)n(C)c(=O)n(C)c2n1 | -3 | -8 | 7 | 15
CCOC(=O)N1CCC(NC(=O)CNS(=O)(=O)c2ccc(Br)s2)CC1 | -3 | -7 | 9 | 15
CN1CCN(c2nc(-c3ccccc3)c3cc(Cl)ccc3n2)CC1 | 18* | 25* | 14 | 5
O=C(Nc1ccccc1-c1nc2ccccc2s1)c1ccco1 | 1 | -1 | -13 | -10
CCN(CC)c1c2c(c(C#N)c3nc4ccccc4n13)CCC2 | 1 | 20* | 4 | -36
CC1(C)CC(=O)C(Sc2ccccc2[N+](=O)[O-])=C(O)C1 | -1 | / | 7 | /
N=c1c(-c2nc3ccccc3[nH]2)cc(C(=O)c2cccs2)nn1-c1ccccc1 | -3 | 22* | 1 | -25
COc1ccccc1NC(=O)CSc1ncnc2c1oc1ccccc12 | -1 | 24* | 14 | -25
COc1cc(NC(=O)Cc2nn(C)c(=O)c3ccccc23)cc(OC)c1 | -1 | -5 | 18 | 19
Cc1ccc(-c2cc(C(F)(F)F)c(C#N)c(SCCC#N)n2)o1 | 7 | 17* | -7 | -27
CCCNC(=O)c1c(N)n(-c2cc(OC)cc(OC)c2)c2nc3ccccc3nc12 | 14* | / | -9 | /
CCCn1c(=NC(=O)c2ccco2)c(C(=O)OCC)cc2c(=O)n3ccccc3nc21 | 2 | 7 | -3 | -51
SMILES | GALR2 ag | S1P2 agonist | GALR2 blocker | S1P2 blocker
O=C(CN1C(=O)C2C3c4ccccc4C(c4ccccc43)C2C1=O)Nc1cccc(C(=O)O)c1 (configuration not stated) | -1 | / | -6 | /
CCC(=O)N1CCc2cc(S(=O)(=O)NC(Cc3ccccc3)C(=O)NC3CCCCC3)ccc21 (configuration not stated) | -2 | / | 17 | /
COc1cc(/C=N/Nc2nc(Nc3ccccc3)nc(-n3nc(C)cc3C)n2)cc(OC)c1OC | 8.1* | / | 7 | /
CC(=O)Oc1cc2oc(=O)cc(C)c2cc1OC(C)=O | 6.0* | 0 | -2 | -17
CC/C(=C\C1CCCCC1)C(NP(=O)(c1ccccc1)c1ccccc1)c1ccccc1 (configuration not stated) | -1 | / | 3 | /
Cc1cccn2c(=O)c3cc(C(=O)NC4CCCC4)c(=N)n(C4CCCC4)c3nc12 | 5.0* | / | 0 | /
O=c1c(-c2nc3ccccc3s2)cccn1Cc1ccccc1 | 31* | 63* | -12 | -56
CCCN1CCC(N2CCN(c3cccc(C(F)(F)F)c3)CC2)CC1 | -4 | -6 | 7 | 0
CCOc1ccc(/C(O)=C2/C(=O)C(=O)N(c3ncccn3)C2c2ccccc2)cc1 (configuration not stated) | -2 | / | 4 | /
CCOC(=O)C(CC)(CC)/C(C)=N/NC(=O)CC#N | 0 | -10 | 2 | -14
O=C(CSc1nc2ccccc2s1)Nn1cnnc1 | -2 | -2 | -6 | 6
O=c1cc(N2CCN(Cc3ccccc3)CC2)[nH]c(=O)n1-c1ccc(Br)cc1 | -2 | -4 | -1 | 0
CCOC(=O)c1sc(NC(=O)CCCn2nc([N+](=O)[O-])cc2C)c(C(=O)OCC)c1C | -2 | / | 8 | /
CCC(=O)c1cc2c(C)cc(=O)oc2c(C)c1O | 0 | 119* | 3 | -17
COc1ccccc1CNC(=O)c1cn(C)c(=O)c2cc(OC)c(OC)cc12 | -1 | 12 | -2 | -18

High-throughput results: PubChem, The Scripps Research Institute Molecular Screening Center
